Screening data (PubChem)
BAZ2B block: inhibitors of human BAZ2B bromodomain | Q9UIF8 | Potency, µM (top dose mostly 114 µM), actives largely listed as inhibitors | hit rate 4.4% among 360,000 | AlphaScreen BAZ2B-H3K14Ac peptide displacement; note: nearly all actives have a fitted effect of over 60% in size
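Compounds, titrated to a top concentration of 110 uM, were incubated 30 min at room temperature with preformed BAZ2B/acetyl-K14 H3 peptide complex (50 nM each). Proximity signal was measured by AlphaScreen after 20 min with beads.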
HP1b binding inh: blocks HP1-beta chromodomain binding to methylated histone tails | AlphaScreen HP1-beta / biotin-H3K9me3 peptide binding | P83916 | hit rate 0.56% among 390,000 | AID 540317 | Potency, µM (series often up to 114 µM), usual class: inhibitors; note: nearly all actives have a fitted effect of over 70% in size
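Compound inhibition of the preformed complex between 50 nM HP1-beta and 50 nM biotinylated H3K9me3 peptide was read by AlphaScreen. Buffer was PBS pH 7.4 with 0.01% Tween-20. Incubations ran 30 min at room temperature, with 10 ug/mL donor/acceptor beads.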
L3MBTL1 block: blocks human L3MBTL1. AID 485360. Potency, µM (doses to about 57.1 µM), usual class: inhibitors. Q9Y468. AlphaScreen L3MBTL1–H3K9me1 peptide binding. hit rate 0.66% among 230,000; note: nearly all actives have a fitted effect of over 60% in size
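First, the protein-peptide complex forms for 30 min at room temperature (L3MBTL1 50 nM, biotinylated H3K9me1 peptide 75 nM). Next, compounds are pin-transferred and incubated 30 min. Finally, AlphaScreen beads are added and read after 30 min.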
Sfp inh: blocks B. subtilis Sfp PPTase activity | Potency, µM, actives largely listed as inhibitors | hit rate 3.5% among 310,000 | AID 1490 | Biochemical Sfp PPTase activity, qHTS | Q9F4F7;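 note: the enzyme is Sfp with the accession as filed and its product quenches rhodamine fluorescence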
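Reaction rates are the 30-min fluorescence difference (ex 525, em 598 nm) in wells containing 15 nM Sfp, 5 uM rhodamine-CoA and 12.5 uM BHQ-2-YbbR at pH 7.6 with 10 mM MgCl2.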
JMJD2A Tudor inh: blocks the human JMJD2A Tudor domain; O75164; AlphaScreen JMJD2A-Tudor / H3K4me3 peptide binding; Potency, µM (series often up to 114 µM), actives largely listed as inhibitors; hit rate 4.4% among 390,000; AID 504339; note: nearly all actives have a fitted effect of over 50% in size
G9a inh: blocks human histone lysine methyltransferase G9a | Q96KQ7 | G9a H3K9 monomethylation, AlphaScreen, 2 h | Potency, µM (titrated, usually from 102 µM), hits mostly inhibitors | hit rate 8.8% among 350,000; note: nearly all actives have a fitted effect of over 75% in size
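Methyltransferase reactions run at room temperature for 2 h (20 nM enzyme, 500 nM biotin-H3K9 peptide, 20 uM SAM) after a 15 min compound preincubation; product detected by AlphaScreen beads and anti-H3K9me1 antibody.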
Numbers stand for hits; ! = a repeat was not active; [ ] = remark or other dose. In the library only some 12% were active in any assay of this set; here they are far more common. Calls come from the whole dose curve; as a rule, active = well fitted curve in the direction sought with a large enough effect; inconclusive = small, poorly fitted or top-dose-only effect, or another doubt; inactive = no such curve, though single readings can be large; an effect the other way counts as inactive or inconclusive.

Cc1ccc(NC(=O)CN(C)C(=O)C(C)OC(=O)c2ccccc2NCCO)cc1 (configuration not stated) was read as BAZ2B block inconclusive, HP1b binding inh inactive, L3MBTL1 block inactive, JMJD2A Tudor inh inactive and G9a inh inconclusive.
Cc1nn(C)c(Cl)c1S(=O)(=O)N(Cc1ccco1)c1ncnc2nc[nH]c12 was read as HP1b binding inh inactive and JMJD2A Tudor inh inactive.
Cc1cc(C)c2sc(N(CCCN(C)C)C(=O)c3ccc(S(=O)(=O)N(C)Cc4ccccc4)cc3)nc2c1 was read as BAZ2B block inconclusive, HP1b binding inh inconclusive, L3MBTL1 block inactive, JMJD2A Tudor inh inconclusive and G9a inh 40µM.
Screening CC(C)CN(CCCNC(=O)c1cc(=O)[nH]c2ccc(S(=O)(=O)N3CCCC3)cc12)CC(C)C returned BAZ2B block inactive, HP1b binding inh inactive, JMJD2A Tudor inh inactive and G9a inh inactive.
C/C(=N\NC(=O)c1ccc(Cn2cc([N+](=O)[O-])cn2)o1)c1cccc(NC(=O)c2cccnc2)c1 was read as BAZ2B block inactive, HP1b binding inh inactive, L3MBTL1 block inactive, Sfp inh inactive, JMJD2A Tudor inh inactive and G9a inh inactive.
For COC(=O)C(=O)/C=C(\O)c1c(C)cc(C)cc1C the results were BAZ2B block 79µM, HP1b binding inh inactive, Sfp inh inactive, JMJD2A Tudor inh inconclusive and G9a inh 18µM.
COc1cc(/C=C2/CCCC(C(=O)C(F)(F)F)=C2O)ccc1O was read as BAZ2B block inconclusive, HP1b binding inh inactive, L3MBTL1 block inactive, Sfp inh inactive, JMJD2A Tudor inh inactive and G9a inh inactive.
Screening COc1cccc(-c2nn(-c3ccccc3)cc2CO)c1 returned BAZ2B block inactive, HP1b binding inh inactive, Sfp inh inactive, JMJD2A Tudor inh inactive and G9a inh inactive.
`CCCN(CC(=O)Nc1ccccc1C)C(=O)c1ccc(N2CCCC2)c([N+](=O)[O-])c1` gave BAZ2B block inactive, HP1b binding inh inactive, L3MBTL1 block inactive, JMJD2A Tudor inh inconclusive and G9a inh inactive[0.501 µM].
`Cc1[nH]c(=O)[nH]c(=S)c1C(=O)Nc1ccc(Cl)c(Cl)c1` gave HP1b binding inh inactive and JMJD2A Tudor inh 8.9µM.
For O=C(C1=C(O)C(=O)N(CCc2ccccc2)C1c1cccs1)c1ccco1 (configuration not stated) the results were BAZ2B block inconclusive, HP1b binding inh inactive, L3MBTL1 block inactive, Sfp inh inactive, JMJD2A Tudor inh inactive and G9a inh 50.1µM.
Cc1cccc(OC(=O)CSc2nnc(CNC(=O)c3ccccc3)o2)c1C was read as BAZ2B block inactive, HP1b binding inh inactive, JMJD2A Tudor inh inactive and G9a inh inactive.
Screening CN(C)S(=O)(=O)c1cccc(COC(=O)c2cc([N+](=O)[O-])ccc2N2CCOCC2)c1 returned BAZ2B block inactive, HP1b binding inh inactive, L3MBTL1 block inactive, JMJD2A Tudor inh inactive and G9a inh 56.2µM.
`CC(C)Cn1c(N)c(C(=O)COC(=O)C2CCCCC2)c(=O)n(C)c1=O` gave BAZ2B block inactive, HP1b binding inh inactive, L3MBTL1 block inactive, Sfp inh inactive, JMJD2A Tudor inh 25.1µM and G9a inh inconclusive.
Cn1cccc1Cc1nnc(SCC(=O)Nc2ccccc2F)n1CCc1ccccc1 was read as BAZ2B block inconclusive, HP1b binding inh inactive, L3MBTL1 block inconclusive, Sfp inh inactive, JMJD2A Tudor inh inconclusive and G9a inh 45µM.
N#Cc1ccc(C(=O)OCC(=O)N2CCCCCC2)cc1 was read as BAZ2B block inactive, HP1b binding inh inactive, L3MBTL1 block inactive, JMJD2A Tudor inh inactive and G9a inh 22.4µM.
For CCc1c(C)[nH]c2c1C(=O)C(CN1CCOCC1)CC2 (configuration not stated) the results were HP1b binding inh inactive, JMJD2A Tudor inh inactive and G9a inh 19µM!.
Cc1cc2n(n1)C(c1ccc(N(C)C)cc1)Nc1ccccc1-2 (configuration not stated) was read as BAZ2B block inactive, HP1b binding inh inactive, L3MBTL1 block inactive, Sfp inh inactive, JMJD2A Tudor inh 45µM and G9a inh inactive.
CC(C)(C)c1n[nH]c2c1CCCC2 was read as BAZ2B block inactive, HP1b binding inh inactive, L3MBTL1 block inactive, Sfp inh inactive, JMJD2A Tudor inh 89.1µM and G9a inh inactive.
Screening COC(=O)/C(=C/c1ccco1)NC(=O)c1ccc(Br)o1 returned BAZ2B block inactive, HP1b binding inh inactive, L3MBTL1 block inactive, Sfp inh 44.7µM, JMJD2A Tudor inh inactive and G9a inh 44.7µM.
CCn1c(-c2csc(C(C)C)c2)n[nH]c1=S was read as BAZ2B block inactive, HP1b binding inh inconclusive, L3MBTL1 block inactive, Sfp inh inactive, JMJD2A Tudor inh 10µM and G9a inh 1.6µM.
OCC1OC(O)C(O)C(O)C1O (configuration not stated) was read as Sfp inh inactive and G9a inh inactive.
COc1ccc(C)cc1NS(=O)(=O)c1ccc2c(c1)CCCN2C(C)=O was read as BAZ2B block inactive, HP1b binding inh inactive, JMJD2A Tudor inh inactive and G9a inh inactive.
`O=C1C=CC(=O)N1CCNc1ncc(C(F)(F)F)cc1Cl` gave BAZ2B block inactive, HP1b binding inh inactive, L3MBTL1 block inactive, Sfp inh 7.08µM, JMJD2A Tudor inh inconclusive and G9a inh 2.51µM.
`Cc1ccc(C)c(N2CCN(C(=O)Cn3cnc4nc5c(cc4c3=O)CCCC5)CC2)c1` gave BAZ2B block inactive, HP1b binding inh inactive, JMJD2A Tudor inh inactive and G9a inh inconclusive.
`O=C(NCCCN1CCOCC1)C1CCN(S(=O)(=O)c2cccc(Cl)c2Cl)CC1` gave BAZ2B block inactive, HP1b binding inh inactive, L3MBTL1 block inactive, JMJD2A Tudor inh inactive and G9a inh inactive[0.501 µM].
For O=C(CN1C(=O)C2CC=CCC2C1=O)Nc1nccs1 (configuration not stated) the results were BAZ2B block inactive, HP1b binding inh inactive, Sfp inh inactive, JMJD2A Tudor inh inactive and G9a inh inactive[12.7 µM].
CC(=O)N(CCC(Cc1ccccc1)c1ccco1)Cc1ccco1 (configuration not stated) was read as BAZ2B block inconclusive, HP1b binding inh inactive, Sfp inh 45µM, JMJD2A Tudor inh inactive and G9a inh inconclusive.
For c1ccc2[nH]c(CN3CCCCCC3)nc2c1 the results were BAZ2B block inactive, HP1b binding inh inactive, L3MBTL1 block inactive, Sfp inh inactive, JMJD2A Tudor inh inactive and G9a inh 28.2µM.
Screening CCOC(=O)c1cccc(NC(=O)C2CCN(S(=O)(=O)c3cn(C)cn3)CC2)c1 returned BAZ2B block inactive, HP1b binding inh inactive, JMJD2A Tudor inh inactive and G9a inh inactive.
Screening COc1cc(/C=C(\C#N)C(=O)N2CCc3ccccc32)ccc1O returned BAZ2B block inconclusive, HP1b binding inh inactive, Sfp inh inactive, JMJD2A Tudor inh inconclusive and G9a inh 28µM.
